Results filed as inconclusive are left out. Unmarked numbers belong to inactive results. Activity calls are given as the source filed them. The call rests on the fitted dose curve; in most records, active means well fitted inhibition curve with a large enough effect in the signal ratio in the repeat runs (not every such curve was filed as active); inconclusive means weak or mixed curves, or effect the other way; inactive means no such curve, though single readings can be large or run the other way; the % refers to the signal ratio.
On the % scale 0 is the no-effect control and ±100 the full control effect.

For the assay, the target named is Peroxisome proliferator-activated receptor delta (Homo sapiens) (UniProt Q03181). Put plainly: qHTS assay to identify small molecule antagonists of the peroxisome proliferator-activated receptor delta (PPARd) signaling pathway (AID 743215).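 Further: cells stimulated with agonist L165041 at 300 nM final during compound exposure.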 The conditions noted are these: HEK293H PPARd-UAS-bla, beta-lactamase FRET ratio, antagonist, 17 h; series mostly up to 62 µM. The text has this: U.S. Tox21 Program National Center for Advancing Translational Sciences [NCATS] NIH Chemical Genomics Center [NCGC] U.S. Environmental Protection Agency [EPA] National Institutes of Environmental Health Sciences [NIEHS] National Toxicology Program [NTP] U.S. Food and Drug Administration [FDA] Tox21 Assay Overview: The peroxisome proliferator-activated receptors (PPARs) are lipid-activated transcription factors of the nuclear receptor superfamily with three distinct subtypes namely PPAR alpha, PPAR delta (PPARd) and PPAR gamma. All these subtypes heterodimerizes with Retinoid X receptor (RXR) and have different physiological functions. […] To identify the compounds that inhibit PPAR-delta signaling, GeneBLAzer PPAR delta UAS-bla HEK293H cell line (Invitrogen, Carlsbad, CA, USA) containing a beta-lactamase reporter gene under the control of an Upstream Activator Sequence (UAS) was used to screen the Tox21 compound library.
Peroxisome proliferator-activated receptor delta (Homo sapiens), sequence (Q03181 whole entry, looked up): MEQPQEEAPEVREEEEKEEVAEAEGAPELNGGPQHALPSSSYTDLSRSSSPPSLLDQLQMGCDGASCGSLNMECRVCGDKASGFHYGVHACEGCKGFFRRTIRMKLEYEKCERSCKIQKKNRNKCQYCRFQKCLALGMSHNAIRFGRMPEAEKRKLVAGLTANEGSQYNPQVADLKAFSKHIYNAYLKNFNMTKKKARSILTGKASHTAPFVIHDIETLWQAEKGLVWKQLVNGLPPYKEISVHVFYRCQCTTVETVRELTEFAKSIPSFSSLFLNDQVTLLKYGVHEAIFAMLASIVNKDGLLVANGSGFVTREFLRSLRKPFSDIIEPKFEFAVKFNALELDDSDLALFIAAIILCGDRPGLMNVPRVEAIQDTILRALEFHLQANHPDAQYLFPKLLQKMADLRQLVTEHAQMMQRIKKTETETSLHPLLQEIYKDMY
Tox21 Assay Protocol Summary: PPARd-bla cells were dispensed at 3000 cells/5uL/well in 1536-well black wall/clear bottom plates using a Multidrop Combi (Thermo Fisher Scientific, Waltham, MA) dispenser. After the assay plates were incubated at 37 C and 5% CO2 for 5 h, 23 nL of compounds dissolved in DMSO, positive controls or DMSO only was transferred to the assay plate by a Pintool station (Kalypsys, San Diego, CA), followed by addition of 1ul L165041 (300 nM, final concentration in the wells). The assay plates were incubated at 37 C for 17 h, and then 1 uL of LiveBLAzerTM B/G FRET substrate was added using a Bioraptr Flying Reagent Dispenser (FRD) workstation (Beckman Coulter, Indianapolis, IN, USA). The assay plates were incubated at room temperature for 2 h and fluorescence intensity was measured by an Envision plate reader (PerkinElmer, Shelton, CT).
For the molecule `CC(C)CCCCCCCOC(=O)c1ccc(C(=O)OCCCCCCCC(C)C)c(C(=O)OCCCCCCCC(C)C)c1`, the result was inactive.

As for `N#CCCCC(C#N)CCC#N` (stereo not given), the outcome was inactive.

Take `C/C=C1\[C@H]2C=C(C)C[C@]1(N)c1ccc(=O)[nH]c1C2`: the result was inactive.

`CC(CN=Cc1ccccc1O)N=Cc1ccccc1O` (stereo not given): the outcome was inactive.

Turning to `CCCC1CCCC(=O)O1` (stereo not given), the outcome was inactive.

For `CCC(C)CCCC(C)(C)O` (stereo not given), the result was inactive.

Consider `O=C(O)c1ccccc1[N+](=O)[O-]`, for which the outcome was inactive.

For `CCCCC(CC)COCCC#N` (stereo not given), the outcome was inactive.

Turning to `O=Cc1ccc(Cl)c([N+](=O)[O-])c1`, the result was inactive.

For the molecule `Cc1c(-c2cccnc2)c2ccccc2n1CCCCC(=O)O`, the outcome was inactive.

As to `SCCOCCOCCS`, the result was inactive.

As for `Nc1cccc2c(=O)[nH][nH]c(=O)c12`, the result was inactive.

`O=[N+]([O-])c1cccc(I)c1`: the result was inactive.

For the molecule `C(/C=C/C=C/Nc1ccccc1)=Nc1ccccc1`, the result was inactive.

For `CC(C(=O)O)c1ccc2c(c1)Cc1cccnc1O2` (stereo not given), the outcome was inactive.

Regarding `O=C(Cl)c1ccc(F)c(Cl)c1`, the result was inactive.

As for `N#C[C@@H]1CC(F)(F)CN1C(=O)CNC1CC2CCC(C1)N2c1ncccn1` (stereo not given in full), the result was inactive.

For the molecule `CS(C)=O`, the result was inactive.

As to `O=S(=O)(O)c1cc(Cl)c(Cl)cc1Cl`, the outcome was inactive.

As for `CCCCCCCCCCCCCCCCCCCl`, the ratio activity, negative = inhibition was -12.3% [at 6.26 µM].

`Clc1nc2ccccc2nc1Cl`: the outcome was inactive.

As for `O=[N+]([O-])c1ccc(Cl)cc1Cl`, the outcome was inactive.

Take `O=C1c2ccccc2C(=O)c2c1ccc(O)c2O`: the outcome was inactive.

As for `COC(=O)Cc1cccc2ccccc12`, the result was inactive.

For `COc1ccc(/C=C/c2cc(OC)cc(=O)o2)cc1`, the outcome was inactive.

Regarding `NC(=O)c1ccccc1C(N)=O`, the outcome was inactive.

On to `CCOCCn1c(N2CCCN(C)CC2)nc2ccccc21`, for which the result was inactive.

As to `O=C1CCCN1CCO`, the outcome was inactive.

On to `C[C@H]1C[C@H]2[C@@H]3CCC4=CC(=O)C=C[C@]4(C)[C@@]3(F)[C@@H](O)C[C@]2(C)[C@@]1(O)C(=O)COP(=O)(O)O`, for which the result was inactive.

Consider `CCOc1cc(OCC)c(C(C)=O)cc1OCC`, for which the result was inactive.

Consider `COc1ccc(CN(CCN(C)C)c2ncccn2)cc1`, for which the outcome was inactive.

`CCCCCCCCCCCCN1CCOCC1`: the outcome was inactive.

As to `Cc1c(Cl)cccc1[N+](=O)[O-]`, the result was inactive.

With `O=C(O)c1c2ccccc2cc2ccccc12`, the outcome was inactive.

Turning to `C=CC(C)(O)CC/C=C(/C)CCC=C(C)C` (stereo not given), the result was inactive.

For the molecule `C1CCN(CN2CCCCC2)CC1`, the result was inactive.

Consider `COc1ccc(/C=C/S(=O)(=O)NC(=O)c2ccc(C)cc2Cl)cc1`, for which the outcome was inactive.

Turning to `CCC(C)C1N=C(C)C(C)S1` (stereo not given), the result was inactive.

In the case of `CNc1ccccc1`, the outcome was inactive.

Consider `COc1ccc(/C(C)=C/C(=O)O)c(OC)c1`, for which the outcome was inactive.

Values taken from PubChem BioAssay (Tox21).
